Results filed as inconclusive are left out. The source made the active and inactive calls. Rule for the calls, unless noted: active = hit-call score of the fitted dose curve at least 0.9, where 1 is the maximum; inactive = score below 0.9.

The nature of experiment [1]: ACEA_ER_80hr: ACEA Biosciences xCELLigence Real-Time Cell Analysis on Estrogen Receptor Agonism for Proliferation (AID 2282667; active = hit-call score of the fitted dose curve at least 0.9, where 1 is the maximum). The following applies: T47D proliferation, impedance (xCELLigence), 80 h. An outline of the steps: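 Real-time impedance growth kinetics of human T-47D breast cells read 80 h after dosing, gain-of-signal fitted relative to DMSO. Compounds: 1:4 serial series, top final concentration 100 uM, n = 2.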

The nature of experiment [2]: ATG_CRE_CIS: Attagene CIS-FACTORIAL HepG2 Assay for human cAMP Responsive Element (CRE) binding protein 3 (AID 2282926). The following applies: HepG2 CRE cis-reporter, Attagene multiplexed mRNA; actives raise or lower the signal. An outline of the steps:
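Multiplexed transcription-unit reporters transfected into HepG2; 24 h dosing; RT-PCR/capillary electrophoresis fluorescence read-out; bidirectional fit vs DMSO.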

Experiment [3] deals with CCAAT/enhancer-binding protein beta (Homo sapiens) (UniProt P17676). Kind of experiment: ATG_C_EBP_CIS: Attagene CIS-FACTORIAL HepG2 Assay for human CCAAT/Enhancer Binding Protein (C/EBP) beta (AID 2282927). The following applies: HepG2 Attagene cis-factorial transcription factor reporter; actives raise or lower the signal. An outline of the steps: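 Endogenous C/EBPb-driven reporter transcripts measured in transfected human HepG2 cells at 24 h via RT-PCR and capillary electrophoresis of labelled fragments. Activity fitted in both directions relative to DMSO baseline.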
CCAAT/enhancer-binding protein beta (Homo sapiens), sequence (P17676 whole entry, looked up, the tested form may be a part): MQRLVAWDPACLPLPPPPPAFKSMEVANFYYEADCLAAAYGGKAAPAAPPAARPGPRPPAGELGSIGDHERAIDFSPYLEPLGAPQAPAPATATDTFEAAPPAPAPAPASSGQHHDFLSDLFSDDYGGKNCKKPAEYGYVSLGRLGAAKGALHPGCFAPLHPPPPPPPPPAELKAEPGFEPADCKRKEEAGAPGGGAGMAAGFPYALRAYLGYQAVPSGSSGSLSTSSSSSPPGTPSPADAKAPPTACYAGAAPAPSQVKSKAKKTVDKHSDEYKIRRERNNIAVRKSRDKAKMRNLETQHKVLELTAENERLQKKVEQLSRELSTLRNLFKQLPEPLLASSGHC

Experiment [4] in a line: ATG_CMV_CIS: Attagene CIS-FACTORIAL HepG2 Assay for human CMV (Internal Marker) (AID 2282928).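 Note: endpoint acts as a background internal control marker rather than a target.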 The settings on record: HepG2 CMV promoter reporter, transcription factor profiling; actives raise or lower the signal. An outline of the steps: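 After transient transfection of HepG2 with reporter transcription units driven by cis-regulatory promoters, cells receive test chemical for 24 h. Labeled reporter amplicons, digested with HpaI, are sized and quantified by capillary electrophoresis against DMSO.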

Experiment [5] can be described thus: ATG_DR4_LXR_CIS: Attagene CIS-FACTORIAL HepG2 Assay for human Liver X Receptor (LXR), DR4 submotif (AID 2282929). The settings on record: HepG2 Attagene DR4 cis-reporter, mRNA transcription; actives raise or lower the signal. An outline of the steps: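 Transiently transfected HepG2 liver cells; cis-regulated reporters; 24 h dosing. RT-PCR plus CE read-out of reporter mRNA. DMSO baseline, bidirectional curve fitting.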

Experiment [6] has as its target Aryl hydrocarbon receptor (Homo sapiens) (UniProt P35869). As to the kind of experiment: ATG_Ahr_CIS: Attagene CIS-FACTORIAL HepG2 Assay for human Aryl Hydrocarbon Receptor (Ahr) (AID 2282930). The following applies: HepG2 AhR cis-factorial reporter transcription; actives raise or lower the signal. An outline of the steps:
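Reporter mRNA levels, quantified by RT-PCR and fluorescent capillary electrophoresis, reflect endogenous AhR transcriptional activity in HepG2 cells carrying transfected cis-promoter reporter constructs. Readout at 24 h post-dose; gain or loss fitted against DMSO baseline.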

Experiment [7] can be described thus: ATG_AP_1_CIS: Attagene CIS-FACTORIAL HepG2 Assay for human Activator Protein 1 (AP-1) (AID 2282931). The following applies: HepG2 Attagene cis-factorial AP-1 reporter mRNA; actives raise or lower the signal. An outline of the steps: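 We transfected HepG2 cells transiently with a set of cis-regulated reporter transcription units, dosed them for 24 h, and quantified reporter mRNA via RT-PCR and capillary electrophoresis, scoring gain or loss of signal relative to DMSO.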

Experiment [8] can be described thus: ATG_AP_2_CIS: Attagene CIS-FACTORIAL HepG2 Assay for human Activator Protein 2 (AP-2) (AID 2282932). The following applies: HepG2 AP-2 cis-reporter, Attagene transcription factor profiling; actives raise or lower the signal. An outline of the steps: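 Step one: transient transfection of HepG2 with reporter transcription units. Step two: 24 h chemical exposure. Step three: RNA extraction, RT-PCR, labelled fragment analysis by capillary electrophoresis; DMSO serves as baseline.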

Experiment [9] is described as follows: ATG_BRE_CIS: Attagene CIS-FACTORIAL HepG2 Assay for human Bone Morphogenetic Protein (BMP) Response Element (BRE) (AID 2282933). The following applies: HepG2 BMP response element reporter, Attagene transcription factor profiling; actives raise or lower the signal. An outline of the steps: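 Fluorescence-labelled reporter cDNA fragments, separated by capillary electrophoresis, gave the signal for this component of a 52-readout multiplex. HepG2 cells were transfected, exposed to chemicals for 24 h, and compared with DMSO using bidirectional fitting.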

Experiment [10] concerns the target Retinoic acid receptor alpha (Homo sapiens) (UniProt P10276). Kind of experiment: ATG_DR5_RAR_CIS: Attagene CIS-FACTORIAL HepG2 Assay for human Retinoic Acid Receptor Alpha (RARE), DR5 submotif (AID 2282934).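 For AC50: reporter responds to endogenous RAR alpha beta and gamma in HepG2 not RARA alone.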 The settings on record: HepG2 Attagene cis-factorial RARE DR5 reporter, mRNA; actives raise or lower the signal. An outline of the steps:
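Reporter transcripts from a DR5-regulated unit, measured via RT-PCR plus capillary electrophoresis, reflect endogenous RAR activity in transiently transfected human HepG2 liver cells. Exposure lasted 24 h; gain or loss of signal scored against DMSO.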

The target in experiment [11] is Transcription factor E2F1 (Homo sapiens) (UniProt Q01094). Kind of experiment: ATG_E2F_CIS: Attagene CIS-FACTORIAL HepG2 Assay for human E2F Transcription Factor 1 (AID 2282935). The settings on record: HepG2 Attagene cis-reporter, E2F reporter RNA transcripts; actives raise or lower the signal. An outline of the steps: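 Total RNA from 24 h-treated, reporter-transfected HepG2 cells undergoes DNase I treatment, oligo(dT) reverse transcription, PCR and 6-FAM primer extension before capillary electrophoresis.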
Transcription factor E2F1 (Homo sapiens), sequence (Q01094 whole entry, looked up): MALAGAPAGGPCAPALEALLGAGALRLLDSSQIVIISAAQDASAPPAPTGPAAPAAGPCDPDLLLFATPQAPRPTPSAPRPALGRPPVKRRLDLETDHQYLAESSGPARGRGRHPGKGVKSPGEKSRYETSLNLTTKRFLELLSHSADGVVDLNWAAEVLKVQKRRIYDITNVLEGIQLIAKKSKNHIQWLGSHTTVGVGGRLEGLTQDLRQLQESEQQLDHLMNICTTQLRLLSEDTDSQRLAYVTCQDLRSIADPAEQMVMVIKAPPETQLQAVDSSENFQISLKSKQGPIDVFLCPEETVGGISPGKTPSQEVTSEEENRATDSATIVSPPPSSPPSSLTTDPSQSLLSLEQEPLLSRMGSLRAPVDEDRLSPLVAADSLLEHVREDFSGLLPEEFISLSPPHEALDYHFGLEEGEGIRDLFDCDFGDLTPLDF

A short description of experiment [12]: ATG_E_Box_CIS: Attagene CIS-FACTORIAL HepG2 Assay for human Enhancer Box (E-box) (AID 2282936). The following applies: HepG2 E-box cis-reporter transcription, actives raise or lower the signal. An outline of the steps: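 DMSO served as negative control and baseline for bidirectional fitting. Human hepatoma HepG2 cells, transiently transfected with cis-reporter constructs, were dosed 24 h; reporter mRNA read by RT-PCR and capillary electrophoresis.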

Experiment [13] in a line: ATG_M_61_CIS: Attagene CIS-FACTORIAL HepG2 Assay for M61 Transcription Factor (Internal Marker) (AID 2282937). The settings on record: HepG2 Attagene CIS-FACTORIAL M61 internal marker reporter; actives raise or lower the signal. An outline of the steps:
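Multiplexed reporter mRNA assay, HepG2 human hepatoma cells, 24 h treatment. Signal: FAM-labelled, HpaI-digested RT-PCR fragments by CE. Fit: bidirectional, baseline DMSO.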

The nature of experiment [14]: ATG_EGR_CIS: Attagene CIS-FACTORIAL HepG2 Assay for human Early Growth Response 1 (EGR1) (AID 2282938). The following applies: HepG2 Attagene CIS-FACTORIAL EGR reporter mRNA; actives raise or lower the signal. An outline of the steps: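 Multiplexed cis-reporter system in human hepatoma HepG2 cells, transiently transfected. Cells are dosed for 24 h; reporter transcripts are amplified, fluorescently tagged and sized by capillary electrophoresis, with DMSO as negative control.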

A short description of experiment [15]: ATG_M_19_CIS: Attagene CIS-FACTORIAL HepG2 Assay for M19 Transcription Factor (Internal Marker) (AID 2282939). The following applies: HepG2 Attagene CIS-FACTORIAL M19 internal marker reporter; actives raise or lower the signal. An outline of the steps: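 HepG2, MRTU transient transfection, 24 h dosing. Total RNA → RT-PCR → 6-FAM primer extension → HpaI digest → CE fluorescence. Bidirectional curve fit, DMSO negative control.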

The nature of experiment [16]: ATG_ERE_CIS: Attagene CIS-FACTORIAL HepG2 Assay for Estrogen Response Element (ERE) (AID 2282940). The following applies: HepG2 ERE cis-reporter, Attagene RNA transcript; actives raise or lower the signal. An outline of the steps:
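After a 24 h chemical treatment, RNA from reporter-transfected HepG2 cells is reverse-transcribed, PCR-amplified and fluorescently labelled. Fragments separated by capillary electrophoresis give reporter signal; DMSO serves as negative control.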

Experiment [17] in a line: ATG_Ets_CIS: Attagene CIS-FACTORIAL HepG2 Assay for human Erythroblast Transformation Specific (ETS) (AID 2282941). The settings on record: HepG2 ETS cis-reporter transcription, actives raise or lower the signal. An outline of the steps: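 Human HepG2 hepatoma cells were transiently transfected with promoter-driven reporter constructs and treated for 24 hours. Reporter transcripts were quantified by RT-PCR with fluorescent primer extension; bidirectional curve fitting used DMSO as reference.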

In experiment [18] the target is Hepatocyte nuclear factor 3-beta (Homo sapiens) (UniProt Q9Y261). Kind of experiment: ATG_FoxA2_CIS: Attagene CIS-FACTORIAL HepG2 Assay for human Forkhead box A2 (FOXA2) (AID 2282942). The settings on record: HepG2 cis-reporter transcription factor activity, 24 h; actives raise or lower the signal. An outline of the steps: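 Multiplexed cis-element reporter assay in transiently transfected HepG2. Twenty-four hours post-dosing, RNA was reverse-transcribed, amplified, FAM-labelled, HpaI-digested and separated by CE. Activity gain or loss relative to DMSO.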
Hepatocyte nuclear factor 3-beta (Homo sapiens), sequence (Q9Y261 whole entry, looked up): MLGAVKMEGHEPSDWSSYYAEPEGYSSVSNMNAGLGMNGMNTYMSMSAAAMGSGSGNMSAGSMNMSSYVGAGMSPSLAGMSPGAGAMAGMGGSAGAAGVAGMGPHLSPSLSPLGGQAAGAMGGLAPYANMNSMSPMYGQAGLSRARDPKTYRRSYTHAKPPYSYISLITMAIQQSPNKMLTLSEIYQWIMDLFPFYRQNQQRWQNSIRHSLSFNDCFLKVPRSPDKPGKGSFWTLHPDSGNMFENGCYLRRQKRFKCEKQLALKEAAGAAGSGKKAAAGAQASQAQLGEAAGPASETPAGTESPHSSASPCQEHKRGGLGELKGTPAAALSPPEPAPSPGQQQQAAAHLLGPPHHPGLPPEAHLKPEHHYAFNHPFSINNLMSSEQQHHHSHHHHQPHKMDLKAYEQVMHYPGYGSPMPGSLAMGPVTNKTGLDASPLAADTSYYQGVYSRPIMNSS

Experiment [19] can be described thus: ATG_FoxO_CIS: Attagene CIS-FACTORIAL HepG2 Assay for human Forkhead box O (FoxO) (AID 2282943). The following applies: HepG2 Attagene cis-reporter, FoxO element, mRNA; actives raise or lower the signal. An outline of the steps: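 Endogenous transcription factor activity read from multiplexed cis-promoter reporter transcripts in transiently transfected HepG2, 24 h after dosing. Reporter RNA measured via RT-PCR plus capillary electrophoresis of FAM-labeled products; gain or loss relative to DMSO.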

A short description of experiment [20]: ATG_GATA_CIS: Attagene CIS-FACTORIAL HepG2 Assay for human GATA Binding Protein (AID 2282944). The settings on record: HepG2 GATA cis-element reporter, Attagene multiplex mRNA; actives raise or lower the signal. An outline of the steps: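 Cells: HepG2, transiently transfected with cis-regulated reporter transcription units. Exposure: 24 h. Detection: RT-PCR plus capillary electrophoresis of FAM-labeled fragments. Analysis: bidirectional, DMSO as baseline.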

Retinoic acid receptor alpha (Homo sapiens), sequence (P10276 whole entry, looked up): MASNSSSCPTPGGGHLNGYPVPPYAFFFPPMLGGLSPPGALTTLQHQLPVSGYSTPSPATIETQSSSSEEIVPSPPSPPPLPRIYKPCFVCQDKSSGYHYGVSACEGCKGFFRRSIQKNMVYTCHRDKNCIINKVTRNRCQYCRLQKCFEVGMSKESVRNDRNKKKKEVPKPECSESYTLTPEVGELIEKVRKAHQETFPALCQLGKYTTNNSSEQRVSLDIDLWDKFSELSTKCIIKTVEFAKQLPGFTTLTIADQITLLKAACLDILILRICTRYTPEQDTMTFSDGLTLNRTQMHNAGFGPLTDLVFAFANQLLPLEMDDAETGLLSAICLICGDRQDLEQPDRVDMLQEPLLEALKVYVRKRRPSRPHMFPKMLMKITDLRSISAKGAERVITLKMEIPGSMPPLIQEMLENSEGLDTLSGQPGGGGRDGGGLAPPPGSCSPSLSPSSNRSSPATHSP
Aryl hydrocarbon receptor (Homo sapiens), sequence (P35869 whole entry, looked up): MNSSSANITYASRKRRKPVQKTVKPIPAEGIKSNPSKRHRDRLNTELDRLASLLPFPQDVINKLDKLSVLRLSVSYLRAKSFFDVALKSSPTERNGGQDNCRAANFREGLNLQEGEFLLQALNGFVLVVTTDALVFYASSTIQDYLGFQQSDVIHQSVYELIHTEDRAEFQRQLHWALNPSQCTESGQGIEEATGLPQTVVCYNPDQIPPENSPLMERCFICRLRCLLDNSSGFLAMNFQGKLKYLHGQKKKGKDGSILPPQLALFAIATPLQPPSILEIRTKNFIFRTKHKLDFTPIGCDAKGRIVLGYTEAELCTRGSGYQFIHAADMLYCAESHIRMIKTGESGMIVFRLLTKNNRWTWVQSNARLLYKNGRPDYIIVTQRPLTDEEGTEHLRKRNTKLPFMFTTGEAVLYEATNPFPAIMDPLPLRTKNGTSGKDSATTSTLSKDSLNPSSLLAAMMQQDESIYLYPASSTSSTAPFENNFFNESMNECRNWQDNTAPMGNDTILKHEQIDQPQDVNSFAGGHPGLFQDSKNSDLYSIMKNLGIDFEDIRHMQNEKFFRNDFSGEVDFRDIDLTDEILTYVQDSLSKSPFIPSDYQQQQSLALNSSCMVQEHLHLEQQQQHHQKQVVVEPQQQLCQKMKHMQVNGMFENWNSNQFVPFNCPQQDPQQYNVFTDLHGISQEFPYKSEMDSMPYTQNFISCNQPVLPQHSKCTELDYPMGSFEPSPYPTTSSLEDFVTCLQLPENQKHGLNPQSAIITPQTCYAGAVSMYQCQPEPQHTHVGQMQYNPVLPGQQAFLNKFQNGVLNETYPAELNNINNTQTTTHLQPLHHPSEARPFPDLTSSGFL

As to `Oc1ccc2c(c1)CCC2`, the outcome in experiment [1], in experiment [2], in experiment [3], in [4], in experiment [5] and in experiment [6] was inactive. Moreover, the call in [7], in [8], in experiment [9], in experiment [10], in experiment [11] and in [12] was inactive. Also, the outcome in experiment [13], in experiment [14], in experiment [15], in experiment [17], in experiment [18] and in experiment [19] was inactive. In experiment [20], the call was inactive. In [16], the AC50 was 55.2 µM (active).
Consider `CCCCCCCCCCCC(=O)Cl`, for which the compound was classed as inactive in experiment [1], in [2], in experiment [3], in experiment [4], in [6] and in experiment [8]. In addition, the compound was called inactive in [9], in experiment [11], in experiment [12], in [13], in [14] and in experiment [15]. In addition, the compound was called inactive in [16], in experiment [17], in [18], in [19] and in experiment [20]. Moreover, the AC50 in experiment [5] is 163 µM (active); in [7] it was 82.8 µM (active); in [10], 65.6 µM (active).
For the compound `CCN=c1cc2oc3cc(NCC)c(C)cc3c(-c3ccccc3C(=O)OCC)c-2cc1C`, the AC50 in experiment [1] was 0.0353 µM (active); in [2], 11.1 µM (active); in [5], 4.45 µM (active); in experiment [7], 2.75 µM (active); in [8], 11.1 µM (active); in [12], 11.1 µM (active). Further, the AC50 in experiment [14] is 11.1 µM (active). Also, the outcome in experiment [3], in experiment [4], in experiment [6], in experiment [9], in experiment [10] and in experiment [11] was inactive. The outcome in experiment [13], in experiment [15], in experiment [16], in [17], in experiment [18] and in experiment [19] was inactive. In experiment [20], the result was inactive.

In general, AC50 refers to the midpoint of the concentration-response curve, whichever way the signal moves.

For the origin of these results see PubChem BioAssay (EPA / NIEHS).
